Assay results from PubChem BioAssay (NCATS).
The source made the active and inactive calls. Calls come from the whole dose curve.

Each compound was assayed against Guanidinoacetate N-methyltransferase (Homo sapiens) (UniProt Q14353) (assay: Confirmatory Screen for Target Class Profiling of Small Molecule Inhibitors of Methyltransferases (AID 1745852; for activity change, negative = inhibition: % is set by controls: 0 for no effect and ±100 for the full control effect)). Conditions: MTase-Glo luminescence, SAH detection, recombinant enzyme; activity change, negative = inhibition: at 57.3 µM (top of the series).
Potency is the fitted concentration of half-maximal effect.

How did the activity change, negative = inhibition turn out when `CC[C@@H](CO)NC(=O)[C@@H]1C=C2c3cccc4c3c(cn4C)C[C@H]2N(C)C1` was run?
Its activity change, negative = inhibition is -1.19%.

`N#CC(C#N)=Cc1ccc(O)c(O)c1` was tested. Which activity change, negative = inhibition did it give?
Its activity change, negative = inhibition is 1.06%.

How did the activity change, negative = inhibition turn out when `CN1C[C@H](CNC(=O)OCc2ccccc2)C[C@@H]2c3cccc4c3c(cn4C)C[C@H]21` was run?
The activity change, negative = inhibition was 5.68%.

For `CC(C)=CCOc1c2occc2cc2ccc(=O)oc12`, which activity change, negative = inhibition is on record?
The activity change, negative = inhibition was -1.68%.

For `Nc1ccncc1`, which Potency is on record?
The Potency was 30.6 µM (active).

How did the activity change, negative = inhibition turn out when `CC[N+](CC)(CC)CC` was run?
Its activity change, negative = inhibition is 3.74%.

What follows are compounds tested against Nicotinamide N-methyltransferase (Homo sapiens) (UniProt P40261) in the same assay as above. Conditions: MTase-Glo luminescence, SAH detection, recombinant enzyme; measured here: NNMT max response; stronger effect = lower value.
Nicotinamide N-methyltransferase (Homo sapiens), sequence (P40261 whole entry, looked up): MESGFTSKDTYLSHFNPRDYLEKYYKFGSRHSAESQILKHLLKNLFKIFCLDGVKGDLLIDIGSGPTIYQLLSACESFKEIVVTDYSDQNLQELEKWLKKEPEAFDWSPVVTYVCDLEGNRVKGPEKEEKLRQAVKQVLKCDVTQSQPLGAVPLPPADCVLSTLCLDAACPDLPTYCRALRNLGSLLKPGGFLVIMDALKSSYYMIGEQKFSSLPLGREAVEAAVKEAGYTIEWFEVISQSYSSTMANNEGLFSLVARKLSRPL

Which activity does the source give for `CC[C@@H](CO)NC(=O)[C@@H]1C=C2c3cccc4c3c(cn4C)C[C@H]2N(C)C1` here?
The activity was -2.9%.

For `N#CC(C#N)=Cc1ccc(O)c(O)c1`, which activity is on record?
The activity was -6.68%.

With `CN1C[C@H](CNC(=O)OCc2ccccc2)C[C@@H]2c3cccc4c3c(cn4C)C[C@H]21` as the compound, how does the activity read?
Its activity is -16.1%.

With `CC(C)=CCOc1c2occc2cc2ccc(=O)oc12` as the compound, how does the activity read?
Its activity is -26.3%.

For `Nc1ccncc1`, which activity is on record?
The activity was -30.8%.

`CC[N+](CC)(CC)CC` was tested. Which activity did it give?
The activity was -4.15%.

Each compound was assayed against Phenylethanolamine N-methyltransferase (Homo sapiens) (UniProt P11086) in the same assay as above. Conditions: MTase-Glo luminescence, SAH detection, recombinant enzyme; measured here: PNMT max response; stronger effect = lower value.
Phenylethanolamine N-methyltransferase (Homo sapiens), sequence (P11086 whole entry, looked up): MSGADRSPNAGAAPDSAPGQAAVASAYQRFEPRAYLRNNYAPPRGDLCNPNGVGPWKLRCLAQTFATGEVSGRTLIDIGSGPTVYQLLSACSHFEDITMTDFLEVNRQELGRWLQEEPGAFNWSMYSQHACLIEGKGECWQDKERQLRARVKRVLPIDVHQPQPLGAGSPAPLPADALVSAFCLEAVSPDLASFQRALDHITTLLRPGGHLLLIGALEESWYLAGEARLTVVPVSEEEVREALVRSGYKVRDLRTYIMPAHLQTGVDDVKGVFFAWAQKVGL

How did the activity turn out when `CC[C@@H](CO)NC(=O)[C@@H]1C=C2c3cccc4c3c(cn4C)C[C@H]2N(C)C1` was run?
The activity was -4.59%.

Which activity does the source give for `N#CC(C#N)=Cc1ccc(O)c(O)c1` here?
The activity was -1.74%.

With `CN1C[C@H](CNC(=O)OCc2ccccc2)C[C@@H]2c3cccc4c3c(cn4C)C[C@H]21` as the compound, how does the activity read?
Its activity is -5.43%.

`CC(C)=CCOc1c2occc2cc2ccc(=O)oc12` was tested. Which activity did it give?
The activity was -3.85%.

With `Nc1ccncc1` as the compound, how does the activity read?
The activity was -0.809%.

For `CC[N+](CC)(CC)CC`, which activity is on record?
The activity was 4.2%.
